High-throughput results from PubChem BioAssay.
Rows were chosen to be rich in hits. Some 3.4% of all compounds tested hit in one or more screens of this group.
GPR151 ag – activators of human GPR151; PathHunter beta-arrestin GPR151 cells, luminescence; activation, % at 11.2 µM; hit rate 1% among 650,000; AID 1508602; in the data active = activation above about 4.9%
Target sequence (Q8TDV0 whole entry, looked up): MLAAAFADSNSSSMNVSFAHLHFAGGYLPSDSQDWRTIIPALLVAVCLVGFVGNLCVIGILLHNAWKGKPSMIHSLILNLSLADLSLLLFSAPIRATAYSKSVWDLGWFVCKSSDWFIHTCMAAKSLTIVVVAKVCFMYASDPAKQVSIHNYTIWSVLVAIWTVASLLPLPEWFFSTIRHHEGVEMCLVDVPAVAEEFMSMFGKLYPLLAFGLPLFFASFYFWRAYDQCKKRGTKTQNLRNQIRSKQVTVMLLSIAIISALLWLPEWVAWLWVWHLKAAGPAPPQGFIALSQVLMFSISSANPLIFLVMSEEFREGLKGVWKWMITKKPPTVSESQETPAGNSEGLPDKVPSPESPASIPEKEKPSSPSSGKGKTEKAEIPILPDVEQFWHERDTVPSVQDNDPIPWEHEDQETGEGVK
MITF inh – blocks human microphthalmia-associated transcription factor; AlphaScreen MITF homodimerization, bead proximity signal; inhibition, % at 2.6 µM; hit rate 0.91% among 650,000; in the data active = inhibition above about 50%
FBW7 activator – human FBW7 E3 ligase activation, primary screen; Q969H0; AlphaScreen FBW7–phospho-cyclin E peptide binding, activator screen; normalized activity (activation), % at 26.1 µM; hit rate 0.13% among 650,000; AID 1259310; in the data active = normalized activity above about 1.9%;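 note: purified mutant Fbw7 with reduced substrate affinity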
TEAD-YAP block – TEAD-YAP interaction inhibition; HEK-TIYL cells, TEAD-Gal4/YAP UAS-luciferase luminescence; inhibition, % at 9.12 µM; hit rate 1.4% among 640,000; in the data active = inhibition above about 32%
MITF confirm – confirmation of human MITF inhibitors; inhibition, % at 2.6 µM; AID 1259372; shares compounds with MITF inh; hit rate 16% among 4,700; AlphaScreen MITF homodimerization, biotin/His-MITF beads;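 active = inhibition above a cutoff derived from the DMSO control wells, cut at about 28% in these data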;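 note: inhibitors lower the bead chemiluminescence by keeping MITF from dimerizing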
AS interf DR – optically interferes with AlphaScreen signal in dose response; shares compounds with MITF inh; AlphaScreen optical interference counterscreen, cell-free; IC50, µM; hit rate 6% among 480; call rule not given here
AS interf ctr – optically interferes with AlphaScreen signal; inhibition, % at 2.6 µM; hit rate 7.6% among 4,700; shares compounds with MITF inh; LysRS AlphaScreen counterscreen, signal interference, triplicate;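 active = inhibition above a cutoff derived from the DMSO control wells, cut at about 30% in these data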
Hits are given with their value; . = inactive; / = no result given; ! = a repeat was not active.

SMILES	GPR151 ag	MITF inh	FBW7 activator	TEAD-YAP block	MITF confirm	AS interf ctr	others
CN1CCC(N(C)CC(O)COC(c2ccc(F)cc2)c2ccc(F)cc2)CC1 (centres undefined)	.	60	.	.	.	.
Cc1nc(S(=O)(=O)n2ccnc2)c(C#N)c(C)c1Cl	.	.	.	.	/	/
O=C(CSc1nc2ccc(NC(=O)c3ccccc3)cc2s1)NCc1ccccc1	.	.	.	.	/	/
CCC(=O)N1CCCc2ccc(NS(=O)(=O)c3ccc(Cl)cc3)cc21	.	.	.	.	/	/
CCOCCCNC(=O)Cn1ncc2c1-c1cc(C)ccc1OC2	.	.	.	.	/	/
Cc1ccc(NC(=O)c2ccc(NCc3ccc(F)cc3)c([N+](=O)[O-])c2)c(C)c1	.	.	.	.	/	/
Cc1cc(Br)ccc1NC(=O)c1cc2c(=O)oc3ccccc3c2s1	.	.	.	.	/	/
Oc1c(C2CCCCC2)cccc1C1CCCCC1	.	60	.	.	.	.
Cc1ccc(S(=O)(=O)N2CCN(Cc3ccccc3[N+](=O)[O-])CC2)cc1	.	78	.	.	.	.
COc1ccccc1N1CCN(CCCCCCN)CC1	.	.	.	.	/	/
Cc1cccc(OCC(O)CN2CCCC2)c1 (centres undefined)	.	.	.	.	/	/
COc1cc(C(=O)N2CCN(C(=O)c3ccccc3)CC2)cc(OC)c1OC	.	.	.	.	/	/
O=C1CCCN1CCCNc1nc(NCCCN2CCCC2=O)c2ncn(C3CCCCC3)c2n1	.	.	.	.	/	/
CNC(=O)c1nnc(-c2ccccc2)o1	.	78	.	.	.	.
COc1cc(C(=O)N2CCN(Cc3ccncc3)CC2)cc(OC)c1OC	.	76	.	.	.	.
COc1ccc(CN2CCN(C3CCC(C)CC3)CC2)cc1 (centres undefined)	.	72.6	.	.	.	.
c1ccc(OCc2nnc3sc(-c4cccnc4)nn23)cc1	.	64	.	.	.	.
Cc1cc(N)ccc1NC(=O)CN1CCCC1	.	67	.	.	.	.
O=C(c1ccc(-c2cnn(-c3ccc(Cl)cc3)c2)nc1)N1CCOCC1	.	58	.	.	.	.
Cc1cccc(C2=N/C(=C\c3cccc(Cl)c3Cl)C(=O)O2)c1	.	.	.	.	/	/
CCCN1CCc2nnc(C(CC(C)C)NC(=O)c3ccc(COC)o3)n2CC1 (centres undefined)	.	.	.	.	/	/
Cc1ccccc1Nc1nc(N)nc(COC(=O)C2CC2)n1	.	.	.	.	/	/
CCOC(=O)c1c(-c2ccc(F)cc2)csc1NC(=O)CCN1CCN(CC)CC1	.	70.7	.	.	.	.
C(=N\N1CCOCC1)/c1cccc(Oc2ccccc2)c1	.	69.7	.	.	.	.
CNC(=S)NNC(=O)C(=O)NNC(=S)NC	.	79.1	.	.	.	74.1
SMILES	GPR151 ag	MITF inh	FBW7 activator	TEAD-YAP block	MITF confirm	AS interf ctr	others
COc1ccc(C(=O)NCc2c(CC(C)C)oc(C)c2C(=O)O)cc1	.	.	.	.	/	/
NC(=O)CSc1ccc(-c2ccccn2)nn1	.	81.6	.	.	72.7	94.1
Nc1ccc(O)c(C(=O)O)c1	.	74.7!	.	.	81.8	.	AS interf DR=.
COc1cc(Nc2nc(NCCO)c3[nH]cnc3n2)cc(OC)c1OC	.	.	.	.	/	/
Cc1ccc(NC(=O)c2ccc(Nc3nc(-c4ccccc4)c4cc(C)ccc4n3)cc2)cc1	.	.	.	.	/	/
N/C(=N\OC(=O)c1ccccc1)c1ccc(Cn2cc(C(F)(F)F)ccc2=O)cc1	.	53.7	.	.	.	.
C=CCn1nc(C)n2c(cc3ccsc32)c1=O	.	.	.	.	/	/
CC(NC(=O)CNC(=S)N(CCCN1CCOCC1)Cc1cccs1)c1ccccc1 (centres undefined)	.	.	.	.	/	/
CC1=Nc2ccc3ccccc3c2C1(C)C	.	.	.	.	/	/
CCC(C)c1ccccc1OCCOCCN1CCOCC1 (centres undefined)	.	76	.	.	.	.
Cc1ccc(S(=O)(=O)N2CCN(C(C)CC(=O)O)CC2)cc1 (centres undefined)	.	65	.	.	.	.
c1ccc2c(CN3CCN(C4C5CC6CC(C5)CC4C6)CC3)c[nH]c2c1 (centres undefined)	.	65	.	.	.	.
O=C(Nc1cccc(Br)c1)Nc1nnc(N2CCCC2)s1	.	.	.	.	/	/
N#C/C(=C\c1cc(Br)cc([N+](=O)[O-])c1O)c1nc2ccccc2[nH]1	.	.	.	.	/	/
CCn1c(=O)c(C(=O)/C(C#N)=C/c2ccccc2F)c(N)n(Cc2ccccc2)c1=O	.	.	.	.	/	/
CCc1nc2ccccc2c(NC(=O)CN2CCN(CCO)CC2)c1C	.	69	.	.	.	.
CN(C)CC(=O)Nc1cc(N(C)C)nc2ccccc12	.	61.5	.	.	.	.
CCS(=O)(=O)N1CCN(Cc2cccc(OC)c2)CC1	.	57	.	.	.	.
COc1ccc(CN2CCN(C(=O)c3ccncc3)CC2)c(OC)c1	.	60.1	.	.	.	.
COc1cc(CN2CCN(Cc3ccc(OC)c(OC)c3OC)CC2)cc(OC)c1	.	70	.	.	.	.
CCCn1c(CCC(=O)N2CCOCC2)nc2cccnc21	.	.	.	.	/	/
O=[N+]([O-])c1cc(C2C=C(c3ccc(Cl)cc3)Nc3nnnn32)ccc1Cl (centres undefined)	.	65	.	.	.	.
Cc1cc(=O)n(C)c(=O)n1Cc1ccccc1	.	.	.	.	/	/
C=CCNC(=O)COC(=O)c1cc(-c2ccco2)nc2ccccc12	.	57	.	.	65	.	AS interf DR=.
Cc1ccc(C(=O)Cn2nnc(-c3ccc(N)cc3)n2)cc1	.	73.0	.	.	.	.
SMILES	GPR151 ag	MITF inh	FBW7 activator	TEAD-YAP block	MITF confirm	AS interf ctr	others
COc1cc(Nc2nc(-c3ccc(C(=O)N4CCN(C)CC4)cc3)nc3c2ncn3C(C)C)cc(OC)c1OC	.	.	.	.	/	/
C=CCc1ccc(OCCOCCNC(C)CC)c(OC)c1 (centres undefined)	.	76.7	.	.	.	.
O=Cc1ccc(C(=O)OCc2cccc([N+](=O)[O-])c2)cc1	.	.	.	.	/	/
CCC(C)(C)c1ccc(OCCOCCn2cncn2)c(Cl)c1	.	66.6	.	.	.	.
Cc1cc(=O)[nH]c(NCCc2ccccc2)n1	.	.	.	.	/	/
CCOc1ccc(C(=O)NC(=S)Nc2ccc(S(N)(=O)=O)cc2)cc1	.	52.6	.	.	.	.
O=c1/c(=C/c2cc(Br)cc(Br)c2OCc2ccccc2F)sc2nc3ccccc3n12	.	.	.	.	/	/
Cn1c(O)c(C2=c3cc(Cl)cc(Cl)c3=NC2=O)c(=O)n(C)c1=O	.	.	.	.	/	/
